IMPase cell inh = IMPase inhibition in cells; 120,000 tested, under 10 active; P97697; AID 901; inhibition (IP1 accumulation), % at 46.1 µM; CHO-M1 cells, IP1 accumulation, HTRF TR-FRET ratio; active = well fitted curve in the direction sought with a large enough effect in the signal ratio, not every such curve was filed as active; inconclusive = small, poorly fitted or top-dose-only effect, or a change in a side signal; inactive = no such curve, though single readings can be large or run the other way; the % refers to the signal ratio;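 note: cells stimulated with carbachol in lithium chloride buffer; plate controls were DMSO basal wells for no effect and reference inhibitor wells for full effect; higher means more IMPase inhibition seen as more IP1 and lower FRET ratio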
Target sequence (P97697 whole entry, looked up): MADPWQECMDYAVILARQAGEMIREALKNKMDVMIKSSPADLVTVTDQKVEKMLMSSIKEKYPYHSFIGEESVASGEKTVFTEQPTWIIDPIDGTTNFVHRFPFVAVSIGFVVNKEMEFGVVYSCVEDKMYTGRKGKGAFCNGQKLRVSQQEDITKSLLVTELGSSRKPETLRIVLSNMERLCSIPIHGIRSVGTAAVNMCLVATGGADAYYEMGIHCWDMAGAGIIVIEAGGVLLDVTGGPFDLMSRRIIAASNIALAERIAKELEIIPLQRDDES
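The IP-One HTRF competitive assay in carbachol-stimulated CHO-M1 cells quantifies cellular IP1. Compounds spanned up to 46 uM final, and activity is expressed as AC50 from concentration-response fits of the ratio and donor data.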
HPGD inh = blocks human HPGD enzyme activity; purified HPGD, NADH fluorescence kinetic, PGE2 substrate; Potency, µM, inactives show at the top dose activity change, negative = inhibition, most hits filed as inhibitors; 150,000 compounds, 4.3% hits; note: potency is the fitted concentration of half-maximal effect
Target sequence (P15428 whole entry, looked up): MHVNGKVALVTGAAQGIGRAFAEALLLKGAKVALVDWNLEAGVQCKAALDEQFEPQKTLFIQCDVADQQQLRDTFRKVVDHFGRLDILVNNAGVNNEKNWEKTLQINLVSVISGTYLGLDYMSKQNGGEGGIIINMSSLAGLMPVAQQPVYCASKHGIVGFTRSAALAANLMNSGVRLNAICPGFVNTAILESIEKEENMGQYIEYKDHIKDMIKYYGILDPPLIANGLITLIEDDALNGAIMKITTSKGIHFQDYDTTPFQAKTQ
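20 nM HPGD preincubated 15 min at room temperature with compound in 50 mM Tris-HCl pH 8, 0.01% Tween 20. Started with 1 mM NAD+ and 30 uM prostaglandin E2; NADH fluorescence (360/450 nm) read 5 times over 30-s intervals, last minus first.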
IMPase Li inh = IMPase inhibition in cells with lithium potentiation; CHO-M1 cells, IP1 TR-FRET (IP-One), carbachol + lithium; Potency, µM (doses to about 59.4 µM), for inactives: top-dose activity, negative = IMPase inhibition, hits mostly inhibitors; 210,000 compounds, 0.35% hits; AID 1457; active = well fitted inhibition curve with a large enough effect; inconclusive = small, poorly fitted or top-dose-only effect; inactive = no such curve, though single readings can be large or run the other way;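 note: IP1 builds up when IMPase is blocked and the TR-FRET signal falls; potency is the fitted concentration of half-maximal effect; plate controls were basal vehicle for no effect and high inhibitor control for full effect; nearly all actives have a fitted effect of over 50% in size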
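Readout is a homogeneous TR-FRET IP1 immunoassay (Ex 320, Em 665 and 620), where raised cytosolic IP1 lowers signal. Cells were CHO-M1 treated 30 min at 37C with test compounds plus a little lithium; AC50 values came from Hill-equation fitting.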
PNC inhibitor = blocks assembly of the perinucleolar compartment. PC3M PTB-GFP, PNC prevalence imaging, 16 h; active compounds read low. activity change (PNC), negative = inhibition, % at 10 µM. 140,000 compounds, 3.1% hits. AID 2417;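 active = readout at or below -70, meaning at least 70% loss of cells showing the perinucleolar compartment, a nuclear body marking cancer cells; inconclusive = readout between -30 and a set limit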;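 note: plate controls were DMSO wells for no effect and camptothecin positive control wells for full effect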
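Compounds are pinned in duplicate onto adhered PC3M cells stably expressing GFP-tagged PTB and incubated 16 h at 37 C. Cells are then fixed, nuclei stained with Hoechst, and PNC-positive cells counted.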
ALDH1A1 inh = blocks purified human ALDH1A1 activity | P00352 | Purified ALDH1A1, NADH fluorescence, propionaldehyde substrate | Potency, µM (doses to about 75.3 µM), inactives show at the top dose activity, negative = inhibition, most hits filed as inhibitors | 220,000 compounds, 7.3% hits;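 note: potency is the fitted concentration of half-maximal effect; plate controls were no enzyme wells and a reference inhibitor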
* marks the source's active call; other numbers are inactive results; ? = inconclusive; · = not tested or not shown; [ ] = dose if it differs, or a comment. Shown are actives, neighbours in structure and some others; about 11% of the full set was active somewhere. Unless noted, calls come from the whole dose curve; as a rule, active = well fitted inhibition curve with a large enough effect (not every such curve was filed as active); inconclusive = small, poorly fitted or top-dose-only effect, or another doubt; inactive = no such curve, though single readings can be large or run the other way. Unless noted, % is set by controls: 0 for no effect and ±100 for the full control effect.

SMILES	IMPase cell inh	HPGD inh	IMPase Li inh	PNC inhibitor	ALDH1A1 inh
Cc1ccc(NC(=O)COC(=O)CCC(=O)c2ccc(C(C)(C)C)cc2)c([N+](=O)[O-])c1	·	-21%	12%	14	0.5µM*
COC(=O)c1cccc(NC(=O)c2cnoc2C)c1	5	-21%	3%	-119*	9%
O=C(CN1CCSCC1)N/N=C/c1ccc(F)c(F)c1	4	-9%	12%[38.3 µM]	-113*	?
COc1ccc(/C=C/C(=O)c2ccccc2)cc1COc1ccc(F)cc1	4	-15%	-19%[38.3 µM]	36	1%
O=C(CN1CCN(c2ccccn2)CC1)NC1CCCC1	11	-23%	4%[38.3 µM]	22	25µM*
CC1CCCCN1CCCNC(=O)c1cc(Br)c(Br)[nH]1 (stereo not given)	·	·	10%	·	-1%
O=C(O)c1ccc(NS(=O)(=O)/C=C/c2ccccc2)cc1O	-5	-21%	12%[38.3 µM]	-10	10µM*
O=S(=O)(c1ccc2ccccc2c1)N1CCN(C2Cc3ccccc3C2)CC1	·	-10%	2%	-7	28µM*
O=C(c1cc2ccccc2cc1OCC(O)CN1CCCCC1)N1CCCCC1 (stereo not given)	9	11µM*	16%[38.3 µM]	41	?
Cc1ccc(C(C2C(=O)CC(C)(C)CC2=O)C2C(=O)CC(C)(C)CC2=O)s1	-2	2.8µM*	-7%[38.3 µM]	-11	7.1µM*
CCOc1ccc(C(=O)N2CCCN(C(=O)c3ccc(OCC)cc3)CC2)cc1	6	-9%	21%[38.3 µM]	-15	-14%
O=C(COc1ccc([N+](=O)[O-])cc1)N(Cc1ccccc1)Cc1ccccc1	·	-3%	14%	23	14µM*
COc1ccc(-c2cc(C(=O)Oc3cccc(C)c3C)c3ccccc3n2)cc1	-8	·	·	·	·
CCCn1c(SCC(=O)N2CCc3ccccc3C2)nc2c1c(=O)n(C)c(=O)n2C	-7	-2%	31%[38.3 µM]	52	-9%
O=c1c(-c2ccc(O[C@@H]3O[C@H](CO)[C@@H](O)[C@H](O)[C@H]3O)cc2)coc2cc(O)cc(O)c12	3	-18%	18%	·	?
COC(=O)c1c(-c2cccc(OC)c2)csc1N	2	-19%	5%	30	25µM*
COCc1cc(SC2CCCCC2)nc(C)n1	·	·	-2%	·	?
Cn1c(Cn2c(=O)sc3ccccc32)nnc1SCC(=O)NCCc1ccccc1	-9	-4%	0%	15	0%
Cc1cccnc1NC(=S)NC(=O)/C=C/c1ccco1	0	-21%	23%[38.3 µM]	-2	?
NS(=O)(=O)c1ccc(NC(=S)NCc2ccccc2Cl)cc1	-12	-18%	10%	-21	25µM*
COc1cc(C2c3c(oc4ccccc4c3=O)C(=O)N2c2nncs2)cc(OC)c1OC (stereo not given)	3	·	·	·	·
O=C(c1cccc(F)c1)N1CCC[C@@]2(CCN(c3cccc(-c4ccccc4)c3)C2)C1	·	-16%	9%	·	?
Cc1cnc(C(=O)N2CCN(S(=O)(=O)c3ccc4ccccc4c3)CC2)cn1	23	-17%	1%[38.3 µM]	?	13µM*
O=C1CCCN1CCCNC(=S)Nc1ccc(Nc2ccccc2)cc1	·	·	28%	·	14µM*
CC(C)(C)c1cc(=O)[nH]c(SCc2ccccc2)n1	·	·	1%	·	-11%
SMILES	IMPase cell inh	HPGD inh	IMPase Li inh	PNC inhibitor	ALDH1A1 inh
COc1cccc([C@@H]2Oc3ccc(Br)cc3C[C@H]2OC(=O)Nc2ccc(OC(F)F)cc2)c1	·	-8%	11%	·	-10%
CC1CCN(C(=O)CSc2nnc(-c3ccc(S(=O)(=O)N4CCOCC4)cc3)n2C)CC1	2	?	5%	-100*	?
O=C(CSc1nnc([C@@H]2CCCN2)o1)c1ccc(Cl)cc1	17	-26%	2%[38.3 µM]	14	22µM*
COC(=O)c1cc(CNC(=O)c2cccc(Cl)c2)ccc1OC	-5	-14%	-4%	-89*	3%
COC(=O)c1cc(Br)c(=O)n(-c2nccs2)c1	?	-20%	10µM*	27	?
Cc1cc(C)nc(/N=C(\N)Nc2ccc(S(=O)(=O)Nc3nccc(C)n3)cc2)n1	·	·	7%	·	5%
COc1ccc(C2C(C(=O)NCc3ccccn3)c3ccccc3C(=O)N2C)cc1OC (stereo not given)	-2	-15%	-19%[38.3 µM]	-88*	-5%
CC1CC(=O)c2cnc(NCC3CCCO3)nc2C1 (stereo not given)	-6	-28%	11%[38.3 µM]	-8	?
COc1cccc(/C=C/C(=O)OCC(=O)Nc2ccc(N3CCOCC3)cc2)c1OC	·	·	5%	·	?
COc1ccccc1Nc1n[nH]c(=S)s1	·	·	14%	·	3.5µM*
COc1ccc(C(=O)NC(CC(=O)O)c2cc([N+](=O)[O-])ccc2Cl)c(SC)c1 (stereo not given)	·	·	0%	·	8.9µM*
CC(C)Cn1[nH]c2c3c(ccc2c1=O)C(=O)c1ccccc1C3=O	?	2µM*	51%[38.3 µM]	20	?
COc1cc(OC)c(C#N)c(S(=O)Cc2ccccc2)c1 (stereo not given)	2	-4%	28%[38.3 µM]	32	14µM*
CC(C)C(=O)c1cn(CC(=O)NCc2ccco2)c2ccccc12	0	-15%	1%	-100*	0%
O=[N+]([O-])c1ccccc1S(=O)(=O)N1CCN(CC2CC=CCC2)CC1 (stereo not given)	·	·	9%	·	14µM*
COc1ccc(S(=O)(=O)NCC(c2cccnc2)N2CCN(C)CC2)cc1C (stereo not given)	-3	-2%	-3%	24	?
CCCc1nc2c(nnn2Cc2ccccc2F)c(=O)[nH]1	-2	28µM*	17%[38.3 µM]	-4	-51%
CCOC(=O)c1c(-c2ccccc2)csc1NC(=O)C1CCCO1 (stereo not given)	?	?	10%[38.3 µM]	?	?
N#Cc1ccc(C23CC4(C2)[C@H](CN(Cc2cccnc2)[C@@H]4c2ccccc2)C3c2ccc(C(F)(F)F)cc2)cc1 (stereo not given in full)	·	-7%	5%	·	1%
O=S(=O)(Nc1ccc(Cl)cn1)c1cccc(S(=O)(=O)c2ccccc2)c1	·	·	0%	·	20µM*
CC(C)CNc1c(N)c(=O)oc2ccccc12	5	-21%	31%[38.3 µM]	28	1%
c1ccc(-c2nn3c(Cn4nnc5ccccc54)nnc3s2)nc1	0	7.1µM*	28%[38.3 µM]	?	3.2µM*
COC(=O)Cc1[nH]n(-c2nc3ccccc3s2)c(=O)c1C(C)=O	0	-17%	15%[38.3 µM]	-19	?
Cc1ccc(S(=O)(=O)NC(=O)Nc2cc(C)ccc2F)cc1	7	-4%	-13%[38.3 µM]	14	28µM*
CCOC(=O)/C=C/C(=O)Nc1cccc([N+](=O)[O-])c1	·	1.6µM*	-6%	4	-1%
O=C(NCc1n[nH]c(=S)n1Cc1ccccc1)c1ccccc1	·	·	-7%	·	-4%

From PubChem
